Active and inactive are the calls of the source.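 How the source made its calls: active means growth inhibition above 50% at the single 2 µM test dose, taken to imply half-maximal potency below 2 µM; inactive means the rest.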
Assay: antimalarial activity against Dd2 strain (AID 2302);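 further: 0% = DMSO untreated growth and 100% = chloroquine plus artemisinin killed control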
Details: P. falciparum Dd2 in RBCs, LDH growth readout, 72 h; at 2 µM; stronger effect = higher value
In the case of `COCCNCc1cccc(-c2ccc(CNC3CCN(Cc4ccccc4)CC3)cc2)c1`, the growth inhibition is reported as 97% (active).
For `CCC(C)C#Cc1c(C)nc(N)nc1N` (configuration not stated), the growth inhibition was -4% (inactive).
In the case of `Cc1cc(NC(=O)NCCN2CCC(NS(=O)(=O)c3ccccc3Cl)C2)c2ccccc2n1` (configuration not stated), the growth inhibition is reported as 43% (inactive).
In the case of `O=C(CCc1ccccc1)NC(c1ccc(Cl)cc1)c1ccc2cccnc2c1O` (configuration not stated), the growth inhibition is reported as 49% (inactive).
With `Fc1ccc2nc(-c3ccc(-c4cccc(CN5CCCCC5)c4)cc3)[nH]c2c1` the growth inhibition was 101% (active).
In the case of `O=C(Nc1ccc(-c2nc3ccccc3[nH]2)cc1)C1CCCN(C2CCC2)C1` (configuration not stated), the growth inhibition is reported as 5% (inactive).
In the case of `NC(=O)C1CCN(Cc2ccc(-c3ccc(-c4nc5ccc(C(F)(F)F)cc5[nH]4)cc3)cc2)CC1`, the growth inhibition is reported as 90% (active).
For `COc1ccc(-c2cccc(NC(=O)c3ccc(Cl)cc3)c2)cc1CNC(C)C`, the growth inhibition was 44% (inactive).
In the case of `COc1ccc(CNC2CCN(C)CC2)cc1-c1ccc(S(=O)(=O)NCCc2ccccn2)c(F)c1`, the growth inhibition is reported as 55% (active).
With `Cc1cnc(NCCc2ccc(F)cc2)nc1N[C@@H](CC(C)C)C(=O)Nc1ccccc1` the growth inhibition was 29% (inactive).
For `Oc1ccc(Br)cc1-c1nc2ccc(Cl)cc2nc1-c1cc(Br)ccc1O`, the growth inhibition was 64% (active).
For `COc1ccc(CNC2CCN(C)CC2)cc1-c1cccc(S(=O)(=O)NCc2ccccc2)c1`, the growth inhibition was 7% (inactive).
For `CC[C@H](C)CNC(=O)c1ccnc(-c2ccc(CNCCCc3ccccc3)cc2)c1`, the growth inhibition was 84% (active).
With `CS(=O)(=O)c1ccc2nc(-c3cc(-c4ccc(OCCN5CCOCC5)cc4)cnc3N)[nH]c2c1` the growth inhibition was 99% (active).
For `Cc1ccc2[nH]c3ccccc3c(=O)c2c1`, the growth inhibition was 74% (active).
For `Cc1ccc(-c2nnc3c4ccccc4c(C)nn23)cc1S(=O)(=O)N1CCN(CCO)CC1`, the growth inhibition was 62% (active).
With `Cc1cc(N2CCN(C3CCCCC3)CC2)nc2cccc(O)c12` the growth inhibition was 37% (inactive).
With `CC(C)C[C@H](NC(=O)[C@H](Cc1ccccc1)NC(=O)CCN1C(=O)COc2ccc(C(=O)O)cc21)C(=O)NC(CC1CCCCC1)C(O)CC(=O)NCCCn1ccnc1` (some centres not stated) the growth inhibition was -4% (inactive).
For `COc1c(C2=CCN(CCCCNC(=O)c3ccc(-c4ccc(C#N)cc4)cc3)CC2)c(C)cc2c1C(C)(C)CCC2(C)C`, the growth inhibition was 88% (active).
In the case of `Cc1cc(N2CCC(NS(=O)(=O)c3ccccc3)CC2)nc(Nc2cccc(C#N)c2)n1`, the growth inhibition is reported as 29% (inactive).
For `O=C(Nc1ccc(Cl)cn1)c1sc2ccccc2c1O`, the growth inhibition was 18% (inactive).
For `Cc1ccc(NC(=O)NC2CCN(CCC(NC(=O)Cc3ccccc3)c3ccc(Cl)c(Cl)c3)CC2)cc1` (configuration not stated), the growth inhibition was 2% (inactive).
For `Cc1cc(N)c2cc(NC(=O)c3cccc4ccccc34)ccc2n1`, the growth inhibition was 13% (inactive).
In the case of `Cc1cc(NCCCN2CCCC2=O)n2c(nc3ccccc32)c1C#N`, the growth inhibition is reported as 48% (inactive).
In the case of `COc1ccc(F)cc1-c1cccc(CNC2CCN(CC3Cn4c(=O)ccc5ccc(F)c3c54)CC2)c1` (configuration not stated), the growth inhibition is reported as 27% (inactive).
For `NC(=O)C1CCN(Cc2cccc(-c3cccc(-c4nc5ccc(C(F)(F)F)cc5[nH]4)c3)c2)CC1`, the growth inhibition was 100% (active).
For `O=C(/C=C/c1ccc(F)cc1)NC1CCC(CCN2CCc3ccc(-n4cccn4)cc3CC2)CC1` (configuration not stated), the growth inhibition was 16% (inactive).
In the case of `Cc1cccc2[nH]c(-c3cccc(-c4ccc(C(=O)N5CCCCC5C(C)O)cc4)c3)nc12` (configuration not stated), the growth inhibition is reported as 91% (active).
With `COc1ccc(N2CCN(CCCN3CCN(C(=O)c4ccc(/C=C/c5ccc(Cl)c(Cl)c5)cc4)CC3)CC2)c(OC)c1` the growth inhibition was 52% (active).
For `C[C@@H](Oc1cc(-n2cnc3ccc(NC(=O)CCN4CCCCC4)cc32)sc1C(N)=O)c1ccccc1Cl`, the growth inhibition was 60% (active).
With `Cc1ccc(CCC(C)NCC(O)c2cccc(C(F)(F)F)c2)cc1` (configuration not stated) the growth inhibition was 98% (active).
In the case of `O=C(NCc1cccc(C(F)(F)F)c1)C(c1cc2ccccc2o1)N1CCN(C(c2ccccc2)c2ccccc2)CC1` (configuration not stated), the growth inhibition is reported as 80% (active).
With `COc1ccc(Cl)cc1N1CCN(CCCNC(=O)c2ccc(-c3nc4ccc(C(F)(F)F)cc4[nH]3)c(C)c2)CC1` the growth inhibition was 14% (inactive).
With `CCCCOC(=O)C1=C(C)NC2=C(C(=O)CCC2)C1c1ccc(OC)c(Br)c1` (configuration not stated) the growth inhibition was 87% (active).
In the case of `Cc1cccc(-c2ccc3c(c2)CC(NCc2cccc(-n4ccnc4)c2)C3)c1` (configuration not stated), the growth inhibition is reported as 49% (inactive).
In the case of `CNC(=O)c1ccccc1Nc1nc(Nc2cccnc2)ncc1C`, the growth inhibition is reported as 90% (active).
With `CC(C)(C)S[C@H]1S[C@H](SC(C)(C)C)[C@@H](OC(=O)c2ccccc2)C(OC(=O)c2ccccc2)[C@H]1OC(=O)c1ccccc1` (some centres not stated) the growth inhibition was 45% (inactive).
